Test results published in the supplement of paper PMC6555819.

test system: RXRa homodimer (NR concentration 180 nM); assay: PBM binding z-score (relative to random genomic background probes); higher = stronger binding; sequences stand for … in GC…GCGATTGACAGCGTAGAATGAAGG
Summary of the method: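 Binding buffer was PBS pH 7.4 with 2% milk, 0.02% Triton X-100, 1 mM DTT, 0.2 mg/mL BSA and 0.4 mg/ml salmon testes DNA. In it, ligand-free nuclear receptor dimers were incubated 1 h on custom Agilent 4×180K protein-binding microarrays carrying double-stranded probes. Antibodies against each partner (one per run) detected binding, and z-scores were calculated against random background probes after regression normalization of scanned fluorescence.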

| Sequence | PBM binding z-score |
| --- | --- |
| CGAGACAGGTGAAAGGTAACTCAGTCTGGTACGC | 2.11 |
| TGAATGAGGTTATAAGAGCAGGGAACGTTGCAAA | 1.87 |
| CCTGCTAGGTGATGGTCAGCTAATCTACAGTATG | -0.424 |
| TCTGCTAGGTCAGTTGGTCAACTAACGAGCTGCC | 1.03 |
| TCATGTAGATCAATAGAGGTTAAGAAAGTGCGCT | 1.28 |
| TGAATGAGGTTAGAAGATCAGGGAACGTTGCAAA | 1.17 |
| CCGACAGGGGCAGAAAGGTTACCATACCATCCGG | 1.99 |
| CCGGCTGGGGCAAGGTTACCATAACGCACAGCCA | 1.14 |
| TTACCAAGGTGTGCTGAGGTCGTTGATCCAACTC | 0.725 |
| GGAACGAAGGCAAGTTGATAGCAGAGTTTGATGG | -0.667 |
| ATATGCAGGTTACATCCGGGTCATTCAGGCTATG | 3.53 |
| CCTACTGGGCCACGAAAGTTCATTGATTCAGTGA | 1.46 |
| ATATGTAGGTTGCATCCGGGTCATTCAGGCTATG | 2.28 |
| TCTTATAGGTAATACAGGTGAAAGTCGGCATCTA | 1.18 |
| TCGAGTAGGTTAGTCGAGGCATTCAGCCAACATA | -0.032 |
| CCAAGTAGGTTATGGGGCATTCAGGCAACGGTGA | 0.733 |
| ATTTGTAGGTTAAGGGTCATTCAGGTTGGTTCGC | 6.91 |
| TCTTGTAGATCAAGCAGATTAAGAAAGCCTGAGT | 0.2 |
| GTACCAAGGTGAATAGGTCGATGATGAGTAGGCG | 1.86 |
| CATACAGGATCAGCTAGGCCAGAGTAGGGACGGC | -0.0715 |
| ACAGACAGGTGAGTGAATGTAACTCAGCTGGACG | 0.676 |
| TGAATGAGGTTAAAGATCATGGAACGTGGCGTCG | 4.34 |
